# From PubChem
# TRHR PAM: qHTS for Small Molecule Agonists and Allosteric Enhancers of Human TRH Receptor: Primary Screen for Enhancers; TRHR cells, fluo-8 calcium fluorescence, EC20 TRH enhancement; enhancement, % at 2 µM; hit rate 0.66% among 360,000; AID 493056, 2011; in the data active = enhancement above about 30%; also: 0% is about no effect
#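 TRHR-expressing cells loaded with fluo-8 calcium dye were read kinetically (ex 480/em 530) during compound addition, then stimulated with an EC20 of TRH (10 nM final). Enhancement of the Gq-mediated intracellular calcium response was scored.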
# D1 potentiator: Potentiators of Human D1 Dopamine Receptor: qHTS; potentiation, % at 10 µM; D(1A) dopamine receptor (Homo sapiens), P21728; hit rate 0.036% among 360,000; HEK293 TREx D1 cells, calcium flux, dopamine EC20 potentiation; in the data active = potentiation above about 30%; also: 0% is about no effect
# Target sequence (P21728 whole entry, looked up): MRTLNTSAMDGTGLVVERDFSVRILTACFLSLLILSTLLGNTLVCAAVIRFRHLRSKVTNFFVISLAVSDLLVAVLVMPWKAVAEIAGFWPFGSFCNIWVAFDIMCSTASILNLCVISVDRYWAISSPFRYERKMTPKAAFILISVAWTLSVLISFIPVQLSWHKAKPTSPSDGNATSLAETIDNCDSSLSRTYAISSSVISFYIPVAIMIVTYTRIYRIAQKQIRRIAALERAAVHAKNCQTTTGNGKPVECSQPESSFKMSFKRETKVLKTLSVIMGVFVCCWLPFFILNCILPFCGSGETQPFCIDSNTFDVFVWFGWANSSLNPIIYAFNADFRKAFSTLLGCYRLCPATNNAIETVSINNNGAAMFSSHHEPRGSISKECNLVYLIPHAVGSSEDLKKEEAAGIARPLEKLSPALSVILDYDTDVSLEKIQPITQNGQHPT
# D1 antagonist: Antagonist of Human D 1 Dopamine Receptor: qHTS | D(1A) dopamine receptor (Homo sapiens), P21728 | HEK293 TREx D1 cells, calcium flux, dopamine EC80; active compounds read low | activity change, negative = inhibition, % at 10 µM | hit rate 3.2% among 360,000 | AID 504652, 2011; in the data active = activity change below about -30%; also: % is scaled to controls: 0 for no effect and ±100 for the full control effect
#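 HEK293 T-REx cells expressing inducible, force-coupled D1 receptor; no-wash Ca dye, 30–90 min RT. Cmpd → 180 s read at 1 Hz → EC80 DA → 180 s read.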
# D1 agonist: Allosteric Agonists of the Human D1 Dopamine Receptor: qHTS; HEK293 T-REx D1 cells, calcium flux, agonist mode; activation, % at 2 µM; hit rate 1% among 360,000; AID 504660, 2011; also: 0% is about no effect
#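 Tetracycline-induced HEK293 TREx D1 cells, force-coupled to calcium signalling, were dye-loaded with a no-wash calcium kit. Compound was pin-added after a 10 s baseline. Fluorescence was read kinetically at 1 cycle/s for 180 s, with calcium rises flagged as agonism.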
# TRHR agonist: qHTS for Small Molecule Agonists and Allosteric Enhancers of Human TRH Receptor: Primary Screen for Agonists; TRHR cells, calcium flux fluo-8, FDSS agonist mode; activation, % at 2 µM; Thyrotropin-releasing hormone receptor (Homo sapiens), P34981; hit rate 0.18% among 360,000; also: 0% is about no effect
#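 TRHR-expressing cells loaded with fluo-8 calcium dye; 23 nL library compound pin-transferred, kinetic FDSS fluorescence (Ex 480/Em 530) recorded about 180 s for agonist-induced calcium release, before a 10 nM TRH EC20 addition for potentiator mode.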
# Numbers without * were called inactive; . = no result shown. This is a sample that favours compounds with a hit; in the whole collection about 4.7% have one here. Rule as the data show it, unless noted: active = activation above about 30%; inactive = the rest.
SMILES,TRHR PAM,D1 potentiator,D1 antagonist,D1 agonist,TRHR agonist
CCc1nc2ccc(C(=O)Nc3ccc4c(c3)OCO4)cc2nc1CC,39*,-4,-10,0,0
Cc1ccc(C)c(OCC(=O)OCC(=O)Nc2c(C)nn(-c3ccccc3)c2C)c1,-6,-4,-2,6,0
COC(=O)c1ccc(Oc2coc3cc(OCc4cnn(-c5ccccc5)c4)ccc3c2=O)cc1,0,-3,-38*,4,0
Cn1c(=O)oc2cc(S(=O)(=O)N3CCCC(C(=O)N4CCc5ccccc5C4)C3)ccc21 (stereo not drawn),-6,.,-38*,12,1
Cc1cc(C)cc(OCCSc2nc3ccc(NC(=O)COc4ccccc4)cc3s2)c1,8,0,-1,15,1
COc1ccc(C(=O)NCCS(=O)(=O)NCc2cccnc2)cc1,33*,-6,-15,1,0
Cc1ccc(CN2CCC(CO)(CC3CCCCO3)CC2)o1 (stereo not drawn),14,5,7,0,0
COC(=O)c1c(-c2cccs2)csc1NC(=O)c1cc(OC)c(OC)c(OC)c1,-4,0,-66*,0,1
Cc1ccc(N(C(C)C(=O)N2CCN(Cc3ccccc3)CC2)S(C)(=O)=O)cc1 (stereo not drawn),37*,-1,8,13,-4
O=C(CCCSc1ccccc1)Nc1cccc(CO)c1,15,.,-34*,7,-2
CCc1ccc2c(c1)C(c1ccc([N+](=O)[O-])cc1)=NNC(c1ccc(F)cc1)=N2,-2,-6,-40*,1,0
O=[N+]([O-])c1ccc(NC(=S)NCc2ccncc2)cc1,-1,-15,-41*,32*,1
Cc1ccc(-c2noc(CCC(=O)N(C)c3ccccc3F)n2)cc1,3,-2,7,9,-1
Cc1ccccc1OCC(O)Cn1c(=N)n(CCN2CCCCC2)c2ccccc21 (stereo not drawn),15,-5,6,22,1
CCn1c(SCC(=O)N/N=C/C=C\c2ccccc2[N+](=O)[O-])nnc1-c1ccccc1,-6,-1,-57*,-1,-1
O=C(Cc1ccc(Cl)cc1)NC(=S)Nc1ccccc1N1CCOCC1,4,12,-34*,34*,3
O=C(c1ccc(S(=O)(=O)N2CCCC2)cc1)N(c1ccc(F)cc1)C1C=CS(=O)(=O)C1 (stereo not drawn),-6,0,-7,2,1
Nn1c(Nc2ccccc2)nc2ccccc21,-7,-5,-15,0,0
CCCCn1c(=N)n(CC(O)COc2ccc(C)cc2)c2ccccc21 (stereo not drawn),4,-6,5,27,2
CCn1c(COc2ccc(OC)cc2)nc2ccccc21,1,-7,-17,4,0
c1cncc(-c2nnc(SCc3nc4ccccc4[nH]3)o2)c1,2,-6,-4,2,0
CCCCCN1C(C(=O)c2ccccc2)=C(NC(=O)c2ccc(C)cc2)c2ccccc2S1(=O)=O,0,0,3,4,1
CCN1CCN(C(=O)CCCCCn2c(=O)[nH]c3cc(C(=O)OC)ccc3c2=O)CC1,-1,-4,-9,1,0
CC(C)Oc1cccc(C(=O)Nc2ccc(N3CCN(C)CC3)cc2)c1,7,-11,-57*,-1,0
CCOC(=O)C1=C(CN2CCN(c3ccccc3)CC2)NC(=O)NC1c1ccc(C)cc1 (stereo not drawn),6,3,9,3,-1
Cc1ccc(/C=C2\SC(N3CCCC3)=NC2=O)cc1,18,-1,15,-1,-1
CC1(C(=O)NCc2ccc(Cl)c(Cl)c2)Oc2cccnc2NC1=O (stereo not drawn),6,-6,-22,32*,6
CCCCN(CC)CCNC(=O)CCn1cnc2onc(-c3ccc(F)cc3)c2c1=O,-7,-6,-25,32*,4
